# Measurements reported in PubChem BioAssay.
# Inconclusive results are not listed. Calls of active or inactive are those of the source.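 Rule for the calls, unless noted: active = growth inhibition above 25% in both replicates, a cutoff set 3 SD above the mean; inconclusive = above 25% in only one replicate; inactive = the rest.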
# How the values were obtained:
# [1] = Her2 expression decrease, cell viability multiplex – SKBR3 breast tumor cells, AlphaScreen, ATP viability, primary screen (AID 461;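 active = Her2 level under about 52% in both replicate screens, with viability over 70% of control, limit read from the data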;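 for Her2 level: lower value means less Her2 protein in the cells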;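 for viability: percent of carrier control wells set as 100% viability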); conditions: SKBR3 Her2 protein level, 18-24 h, measured here: SKBR3 viability, ATP luminescence, at 10 µM
# [2] = target: Receptor tyrosine-protein kinase erbB-2 (Homo sapiens) (UniProt P04626); assay: as above; conditions: 18-24 h, at 10 µM, stronger effect = lower value
# [3] = reduced viability of SK-BR-3 breast cancer cells – cell-based, 24 h, human, pilot screen (AID 572;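 active = viability at or below 10% of carrier control in both of two separate runs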;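 note: compound exposure lasted between 18 and 24 h rather than exactly 24 h; 100% = carrier-treated control wells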); conditions: SK-BR-3 viability, CellTiter-Glo luminescence, at 10 µM, stronger effect = lower value
# [4] = HUVEC growth inhibition – cell-based, human, primary screen (AID 575;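 active = viability at or below 30% in both replicate assays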;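 note: 100% = median of untreated cell wells with 0.1% DMSO on each plate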); conditions: HUVEC proliferation, CellTiter-Glo luminescence, 72 h; at 10 µM; stronger effect = lower value
# [5] = H69AR cell proliferation blockers – human, duplicate replicates, primary screen (AID 580;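 active = viability at or under a set limit in both replicates, limit being median viability minus 3 SD, cut at about 48% in these data, passing the limit was not always enough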;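 note: 100% = mean luminescence of untreated wells and 0% = no signal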); conditions: H69AR lung tumor cells viability, ATP luminescence, 72 h; at 10 µM; stronger effect = lower value
# [6] = MRP1 drug-resistance reversers in H69AR cells – cell-based, doxorubicin co-treatment, pilot screen (AID 601;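 active = viability loss from added drug above about 55%, and viability with drug at most 40%, in both replicates, limit read from the data, passing the limit was not always enough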); conditions: CellTiter-Glo, 72 h, at 10 µM; for differential viability (reversal): stronger effect = higher value
# [7] = yeast transport mutant growth inhibition pilot in 384-well plates, post-Golgi transport modulator project (AID 636; in the data active = inhibition above about 31%); conditions: absorbance 615 nm, about 18 h, stronger effect = higher value
# [8] = growth suppression of yeast trafficking mutant, preliminary HTS, modulators of trafficking downstream of Golgi apparatus project, 1536-format plate, OD 615 nm (AID 637; in the data active = inhibition above about 30%); conditions: yeast transport mutant growth, absorbance 615 nm, 18 h; stronger effect = higher value
# [9] = S. cerevisiae growth inhibition in permissive medium (OD615), pilot counter-assay for S. cerevisiae lifespan shortening project, permissive growth control (AID 705); conditions: OD615, 24 h, at 10 µM, stronger effect = higher value
# [10] = S. cerevisiae growth inhibition in restrictive medium, OD615, pilot screen, restrictive growth control, yeast lifespan reduction project (AID 706;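 active = growth inhibition above a set limit, 3 SD over mean compound inhibition, in both replicates, cut at about 43% in these data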;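 note: modified DeaD lifespan yeast strain shifted to restrictive glucose medium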); conditions: OD615, 48 h, at 10 µM, stronger effect = higher value
# [11] = doxorubicin toxicity protection in MRP-1 cells – H69AR cells, CellTiter-Glo, duplicate, MRP-1 activator project, pilot screen (AID 807;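 active = viability increase at or above a cutoff of the median across tested compounds plus 3 SD, cut at about 8.5% in these data, passing the limit was not always enough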;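 note: compound pretreatment 18-22 h then 72 h combined with doxorubicin; 0% = doxorubicin alone and 100% = vehicle without doxorubicin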); conditions: H69AR viability with doxorubicin, CellTiter-Glo luminescence; at 10 µM; stronger effect = higher value
# [12] = viability of HCT116 without oncogenic beta-catenin – human colon tumor cells, pilot screen (AID 823;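 active = cell viability at or below a set limit in both duplicate runs, the limit being the all-compound median minus 4 SD, cut at about 23% in these data, passing the limit was not always enough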;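 note: 0% = wells killed by 20 µM Hyamine and 100% = untreated DMSO cell wells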); conditions: HCT116 beta-catenin knockout viability, CellTiter-Glo, 60 h; at 10 µM; stronger effect = lower value
# [13] = viability of PTEN-null HCT116 cells – cell-based, HCT116 clonal line, CellTiter-Glo, pilot screen (AID 824;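 active = viability at or below 27.92% in each of two runs, the all-compound median minus 4 SD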;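 note: 0% = 20 µM Hyamine control and 100% = vehicle cell control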); conditions: HCT116 PTEN-deleted viability, 60 h, at 10 µM, stronger effect = lower value
# [14] = RAM pathway blockade in budding yeast – dse1pr::URA3 reporter, 5-FOA selection, pilot screen (AID 869;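 active = inhibition over a set limit, the all-compound mean plus 3 SD, in both replicate runs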;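 note: 0% = DMSO wells with no growth and 100% = 10 µM 1-NA-PP1 with full growth; RAM network block rescues cells from 5-FOA so hits raise OD615 growth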); conditions: S. cerevisiae dse1pr::URA3 5-FOA growth, OD615, 2 d; at 10 µM; stronger effect = higher value; strain carries analog-sensitive mutant Cbk1 kinase
# [15] = RAM signaling pathway blockade in yeast – S. cerevisiae, Pdr1DBD-CYC8 efflux-inhibited sensitized strain, primary screen (AID 1298;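 active = RAM network inhibition above 8.4% in each of two replicates, 3 SD over the compound average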;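 note: 0% = DMSO untreated cells without growth and 100% = 10 µM 1-NA-PP1 full growth; higher means more yeast growth rescued from 5-FOA killing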); conditions: S. cerevisiae cbk1-as DSE1-URA3 strain, 5-FOA growth OD615, 2 d; at 50 µM; stronger effect = higher value
# [16] = H69AR cells + 2 uM doxorubicin, measured here: viability with 2 uM doxorubicin, stronger effect = lower value
# [17] = H69AR cells, compound alone cytotoxicity
# Sequence of Receptor tyrosine-protein kinase erbB-2 (Homo sapiens) (P04626 whole entry, looked up): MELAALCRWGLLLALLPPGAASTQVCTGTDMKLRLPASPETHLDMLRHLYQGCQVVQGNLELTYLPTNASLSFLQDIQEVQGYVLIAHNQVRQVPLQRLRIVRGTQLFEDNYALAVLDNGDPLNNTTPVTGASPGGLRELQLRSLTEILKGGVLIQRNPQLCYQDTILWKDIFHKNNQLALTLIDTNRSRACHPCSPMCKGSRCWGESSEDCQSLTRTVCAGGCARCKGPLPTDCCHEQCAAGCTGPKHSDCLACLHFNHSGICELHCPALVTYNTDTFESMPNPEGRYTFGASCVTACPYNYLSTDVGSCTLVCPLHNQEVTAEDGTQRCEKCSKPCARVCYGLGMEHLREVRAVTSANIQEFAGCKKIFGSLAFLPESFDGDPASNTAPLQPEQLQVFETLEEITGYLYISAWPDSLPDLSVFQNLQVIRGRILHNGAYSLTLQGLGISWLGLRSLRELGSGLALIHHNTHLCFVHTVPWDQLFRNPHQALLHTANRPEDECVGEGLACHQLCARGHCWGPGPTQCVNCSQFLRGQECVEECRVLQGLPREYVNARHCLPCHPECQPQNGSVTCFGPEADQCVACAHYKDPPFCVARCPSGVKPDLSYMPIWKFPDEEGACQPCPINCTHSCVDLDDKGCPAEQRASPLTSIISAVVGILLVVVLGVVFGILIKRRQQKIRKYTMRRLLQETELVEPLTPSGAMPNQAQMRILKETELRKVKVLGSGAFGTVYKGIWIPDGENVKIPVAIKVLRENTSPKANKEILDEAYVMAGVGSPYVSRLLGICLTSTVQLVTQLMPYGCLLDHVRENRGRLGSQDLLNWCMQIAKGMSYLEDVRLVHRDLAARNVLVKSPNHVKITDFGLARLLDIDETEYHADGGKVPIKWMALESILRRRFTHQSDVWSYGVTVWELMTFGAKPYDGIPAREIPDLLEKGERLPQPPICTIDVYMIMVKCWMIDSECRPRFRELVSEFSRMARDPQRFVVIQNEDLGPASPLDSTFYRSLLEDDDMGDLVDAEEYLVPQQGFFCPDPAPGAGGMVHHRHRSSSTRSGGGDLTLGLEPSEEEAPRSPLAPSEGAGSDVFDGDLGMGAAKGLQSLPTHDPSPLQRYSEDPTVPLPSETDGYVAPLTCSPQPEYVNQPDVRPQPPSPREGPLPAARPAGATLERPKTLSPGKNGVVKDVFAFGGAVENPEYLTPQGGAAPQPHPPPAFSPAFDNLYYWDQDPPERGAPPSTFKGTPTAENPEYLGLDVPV
Compound,viability [1] [%],Her2 level [2],viability [3],viability [4],viability [5],differential viability (reversal) ([6]; H69AR cells + 2 uM doxorubicin),"viability [6, 16] [%]","viability [6, 17] [%]",inhibition [7],inhibition [8],growth inhibition [9],growth inhibition [10],viability increase [11],viability [12],viability [13],inhibition [14],RAM network inhibition [15]
CCCCOCCCNC(=O)COc1ccccc1,103,104% (inactive),103% (inactive),102% (inactive),94.1% (inactive),-2.32% (inactive),96.4,94.1,-5.54% (inactive),-2.46% (inactive),-2.82% (inactive),-5.04% (inactive),-1.43% (inactive),94.5% (inactive),97.5% (inactive),0.215% (inactive),-0.62% (inactive)
COc1nc(Oc2ccc(=O)n(C)n2)nc(N(C)C)n1,81,107% (inactive),81% (inactive),88.5% (inactive),92.7% (inactive),-2.47% (inactive),95.1,92.7,1.67% (inactive),-9% (inactive),-3.33% (inactive),0.62% (inactive),0.29% (inactive),95.2% (inactive),101% (inactive),2.61% (inactive),1.59% (inactive)
Cn1cccc1Cc1nnc(SCC(=O)NCC2CCCO2)n1-c1ccc(F)cc1 (stereo not given),97.5,90% (inactive),97.5% (inactive),106% (inactive),91% (inactive),0.18% (inactive),90.9,91,-4.93% (inactive),-2.33% (inactive),-11.2% (inactive),-5.59% (inactive),-1.1% (inactive),108% (inactive),94.7% (inactive),0.02% (inactive),6.15% (inactive)
Cc1ccc(C(=O)NC(Cc2c[nH]c3ccccc23)C(=O)O)o1 (stereo not given),95.5,130% (inactive),95.5% (inactive),87.3% (inactive),88.9% (inactive),1.82% (inactive),87.1,88.9,1.95% (inactive),-5% (inactive),1.54% (inactive),-2.65% (inactive),-3.09% (inactive),96.2% (inactive),96.4% (inactive),1.82% (inactive),6.26% (inactive)
CCCn1cc(SCC(N)=O)c2ccccc21,86.5,102% (inactive),86.5% (inactive),90.6% (inactive),91.2% (inactive),-13.4% (inactive),105,91.2,-4.93% (inactive),4.83% (inactive),-9.29% (inactive),-15.9% (inactive),-1.96% (inactive),100% (inactive),95.6% (inactive),0.545% (inactive),0.42% (inactive)
CCOC(=O)c1ccc(NCc2nc3ccccc3[nH]2)cc1,88.5,97% (inactive),88.5% (inactive),86% (inactive),105% (inactive),15.1% (inactive),89.7,105,0.93% (inactive),-2.62% (inactive),-1.66% (inactive),-8.54% (inactive),-5.9% (inactive),86.8% (inactive),76.8% (inactive),1.83% (inactive),2.11% (inactive)
Cc1ccccc1-n1c(Cn2c(=O)sc3ccccc32)nnc1SCC(=O)N1CCCC1,109,90.5% (inactive),109% (inactive),98% (inactive),93.7% (inactive),12.6% (inactive),81.1,93.7,-4% (inactive),6.89% (inactive),-2.21% (inactive),6.39% (inactive),-0.45% (inactive),98.6% (inactive),104% (inactive),-0.765% (inactive),8.27% (inactive)
CCOC(=O)N1CCN(C(=O)c2ccc3nc4ccsc4c(=O)n3c2)CC1,97.5,102% (inactive),97.5% (inactive),87.2% (inactive),89.4% (inactive),-1.36% (inactive),90.8,89.4,-7.87% (inactive),-6.39% (inactive),5.57% (inactive),7.09% (inactive),-4.18% (inactive),101% (inactive),101% (inactive),0.335% (inactive),-0.16% (inactive)
CC1CCc2nn(CC(=O)NCCCN3CCOCC3)cc2C1 (stereo not given),99.5,102% (inactive),99.5% (inactive),85.6% (inactive),90.5% (inactive),2.46% (inactive),88.1,90.5,-3.97% (inactive),-0.83% (inactive),7.55% (inactive),6.69% (inactive),-1.14% (inactive),104% (inactive),95% (inactive),3.4% (inactive),1.33% (inactive)
Cc1cccc(-n2nc3c(c2NC(=O)CCC2CCCCC2)CS(=O)C3)c1C (stereo not given),95,94.5% (inactive),95% (inactive),86.3% (inactive),90.9% (inactive),1.55% (inactive),89.3,90.9,-4.13% (inactive),1.33% (inactive),-8.41% (inactive),1.94% (inactive),-1.85% (inactive),91.8% (inactive),92.1% (inactive),1.02% (inactive),1.36% (inactive)
CC1=C(C(=O)Nc2ccccc2)C(c2ccccn2)n2nc(CCCO)nc2N1 (stereo not given),94.5,105% (inactive),94.5% (inactive),101% (inactive),95.6% (inactive),1.47% (inactive),94.1,95.6,-5.73% (inactive),-3.33% (inactive),-14.1% (inactive),-8.68% (inactive),-0.39% (inactive),96.3% (inactive),92.9% (inactive),1.56% (inactive),5.48% (inactive)
CCOC(=O)C1=C(C)NC(=O)NC1c1ccc(Br)s1 (stereo not given),119,102% (inactive),119% (inactive),103% (inactive),108% (inactive),24.9% (inactive),83.5,108,-6.53% (inactive),4.03% (inactive),-10.5% (inactive),-15.3% (inactive),-0.63% (inactive),92.8% (inactive),89.7% (inactive),0.86% (inactive),3.71% (inactive)
Cc1cc(C)nc(/N=C2\NC(=O)CC(C(=O)O)N2c2ccc(Cl)cc2)n1 (stereo not given),106,100% (inactive),106% (inactive),88.7% (inactive),96% (inactive),3.08% (inactive),92.9,96,-6.53% (inactive),5.17% (inactive),0.655% (inactive),5.68% (inactive),1.08% (inactive),99.5% (inactive),102% (inactive),1.93% (inactive),3.63% (inactive)
COCCOC(=O)C1=C(C)OC(N)=C(C#N)C1c1ccc2c(c1)OCO2 (stereo not given),98,91.5% (inactive),98% (inactive),93.7% (inactive),84.8% (inactive),4.96% (inactive),79.8,84.8,-3.12% (inactive),-7.5% (inactive),2.33% (inactive),-2.95% (inactive),-1.47% (inactive),106% (inactive),105% (inactive),0.465% (inactive),3.07% (inactive)
CC1CCN(c2nc3c(c(=O)[nH]c(=O)n3C)n2CCSc2ncccn2)CC1,96.5,97% (inactive),96.5% (inactive),109% (inactive),90.8% (inactive),0.415% (inactive),90.4,90.8,-4.4% (inactive),-5.17% (inactive),1.06% (inactive),-2.73% (inactive),-0.46% (inactive),102% (inactive),102% (inactive),2.46% (inactive),2.81% (inactive)
O=C(CN1C(=O)c2ccccc2S1(=O)=O)NCc1ccccc1Cl,90.5,108% (inactive),90.5% (inactive),99% (inactive),89.3% (inactive),6.38% (inactive),82.9,89.3,-2.05% (inactive),-2.17% (inactive),-8.21% (inactive),-12.6% (inactive),-0.47% (inactive),102% (inactive),100% (inactive),0.125% (inactive),4.41% (inactive)
CCN(CC)C(=O)Oc1ccccc1NC(C)=O,102,92% (inactive),102% (inactive),107% (inactive),90.5% (inactive),-0.19% (inactive),90.7,90.5,-5.14% (inactive),-3% (inactive),1.79% (inactive),-2.54% (inactive),-0.54% (inactive),92.2% (inactive),96.1% (inactive),0.84% (inactive),-0.6% (inactive)
Cc1ccc(S(=O)(=O)NCCOC(=O)Nc2sc(=S)n(C)c2C)cc1,75.5,96.5% (inactive),75.5% (inactive),90% (inactive),101% (inactive),7.26% (inactive),94.1,101,-2.84% (inactive),14.9% (inactive),6.39% (inactive),23.1% (inactive),-3.78% (inactive),115% (inactive),88.2% (inactive),1.25% (inactive),1.73% (inactive)
Cc1nc2ccccn2c1/C(O)=C1\C(=O)C(=O)N(CCCN(C)C)C1c1ccc(F)cc1 (stereo not given),89,91% (inactive),89% (inactive),94.4% (inactive),90.8% (inactive),-13.7% (inactive),105,90.8,0.4% (inactive),3.11% (inactive),-6.91% (inactive),-14% (inactive),-2.7% (inactive),104% (inactive),88.1% (inactive),0.255% (inactive),-2.2% (inactive)
c1ccc(Cn2nnc3c(N4CCCCCC4)ncnc32)cc1,94,88% (inactive),94% (inactive),57.5% (inactive),69.9% (inactive),-13.9% (inactive),83.8,69.9,-5.87% (inactive),2.83% (inactive),-13% (inactive),-8.65% (inactive),-0.65% (inactive),40% (inactive),33.6% (inactive),0.74% (inactive),5.41% (inactive)
